TRPM1 prom inh: MITF TRPM1 promoter inhibition in SK-MEL-5 cells; inhibition, % at 12.5 µM; actives 0.83% (n = 330,000); SK-MEL-5 TRPM1 promoter luciferase, 24 h; AID 488899;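 active means mean inhibition across replicates of 60% or more, whatever share of single replicates reaches that level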
HIF-2a inh: blocks HIF-2a reporter activity; 786-0 RCC cells HIF-2a reporter, luciferase luminescence, overnight; inhibition, % at 18.8 µM; actives 0.72% (n = 360,000);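 active means inhibition of the luminescence signal of 40% or more relative to plate controls, in a single-dose primary screen at 18.75 µM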
B2AR ag: activates human beta-2 adrenergic receptor causing internalization. P07550. Am2.2-beta2AR cells, FAP receptor internalization, flow cytometry. response, % (concentration not given with the values). actives 0.43% (n = 340,000). AID 504454;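 active means response above a set limit, near 3 SD of response in nonfluorescent compounds, cut at about 42% in these data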
Target sequence (P07550 whole entry, looked up): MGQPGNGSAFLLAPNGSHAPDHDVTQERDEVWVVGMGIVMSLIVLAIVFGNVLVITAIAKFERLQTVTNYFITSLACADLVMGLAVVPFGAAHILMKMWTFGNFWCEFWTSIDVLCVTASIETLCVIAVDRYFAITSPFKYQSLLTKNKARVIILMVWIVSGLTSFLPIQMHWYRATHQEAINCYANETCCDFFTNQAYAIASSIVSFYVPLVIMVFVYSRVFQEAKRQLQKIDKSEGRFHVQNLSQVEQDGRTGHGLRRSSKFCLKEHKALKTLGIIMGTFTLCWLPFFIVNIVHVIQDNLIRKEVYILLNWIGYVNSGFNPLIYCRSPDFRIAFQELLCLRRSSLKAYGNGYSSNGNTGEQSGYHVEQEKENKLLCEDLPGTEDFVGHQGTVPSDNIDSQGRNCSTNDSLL
KKLEB cytotox: counter-screen for CF NF-kB inhibitors: cytotoxicity | KKLEB CF airway cells viability, ATPlite luminescence, overnight; stronger effect = lower value; cells stimulated with P. aeruginosa culture filtrate | activity change (cytotoxicity), % at 5 µM | actives 0.36% (n = 360,000);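 active means corrected activity change at or below -50% at 5 µM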
CF NFkB inh: cystic fibrosis NF-kB activation inhibition. KKLEB NF-kB-GFP reporter, PAF-induced, GFP fluorescence overnight. inhibition, % at 5 µM. actives 0.86% (n = 360,000);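 active means at least 50% inhibition at 5 µM, scaled per plate between neutral and stimulator controls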;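 further: PAF is a Pseudomonas aeruginosa culture filtrate used as stimulus; plate controls were PAF-stimulated DMSO wells for no effect and unstimulated DMSO wells for full effect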
Peg3 promoter: reduces Peg3 promoter-driven luciferase expression in HeLa; inhibition, % at 20 µM; actives 1.7% (n = 360,000); HeLa PEG-Prom luciferase reporter, luminescence, overnight;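 active means inhibition of at least 50% at 20 µM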
* hit, by the source's call; ? = inconclusive; · = not tested or not shown. This is a sample that favours compounds with a hit; in the whole collection about 2.8% have one here.

SMILES	TRPM1 prom inh	HIF-2a inh	B2AR ag	KKLEB cytotox	CF NFkB inh	Peg3 promoter
COc1ncnc2c1ncn2CCCNCc1ccco1	·	-9.3	·	1.5	-3.6	-3.3
CN(C)CCCN(C(=O)c1ccc(S(=O)(=O)N2CCc3ccccc32)cc1)c1nc2c(Cl)cccc2s1	?	6.1	32.7	-26.0	30.9	34.9
CN1CCN(c2ccc(CNC(=O)c3ccc(-c4ccc(F)c(F)c4)c4ccoc34)cc2)CC1	·	-30.4	·	9.0	-16.5	62.8*
CCc1nc2c(OCc3c(C)noc3C)cccn2c1N(C=O)Cc1ccccc1	·	0.9	·	-2.6	-10.4	1.5
CCc1nc2c(OCc3cc(Cl)cc(Cl)c3)cccn2c1N(C)C(=O)Nc1ccccc1OC	·	16.9	·	-5.5	12.1	31.8
CCc1nc2ccc(C(=O)Nc3ccc4c(c3)OCC(=O)N4)cn2c1N(C)C(=O)Cc1ccccc1	·	5.8	·	-3.6	-11.5	10.9
O=C(NCc1ccncc1)[C@@H]1CCCN1C(=O)[C@@H]1CCCN1	·	-4.7	·	·	·	·
CC1C=CC=CC=CC=CC=CC=CC=CC(OC2OC(C)C(O)C(N)C2O)CC2OC(O)(CC(O)CC(O)C(O)CCC(O)CC(O)CC(=O)OC(C)C(C)C1O)CC(O)C2C(=O)O (stereo unspecified)	40.5	-6.2	8.6	-9.4	55.2*	-20.4
CCOC(=O)c1sc2nccc(N(C)C)c2c1N=CN(C)C	-5.3	10.5	-8.4	-13.4	17.0	1.3
COc1ccc(/C=N/NC(=O)c2ccc(NS(=O)(=O)c3cccs3)cc2)cc1	-14.8	-33.8	9.8	-7.7	-47.8	104.3*
O=C(CC(C(=O)c1ccccc1)c1ccccc1)c1ccccc1 (stereo unspecified)	1.0	-37.4	14.8	1.7	16.2	12.6
Cn1c(=O)cc(SCC(=O)Nc2cccnc2)c2ccccc21	-21.9	-44.6	-14.3	-4.3	-6.3	-24.9
COc1ccc(-c2csc(NC(=O)C3CCN(c4ncnc5sc(C)c(C)c45)CC3)n2)cc1OC	85.7*	-10.6	27.6	-3.4	38.0	49.0
CC(=O)Nc1ccc(S(=O)(=O)N2CCN(c3ccc(C(C)=O)cc3)CC2)cc1	·	-4.1	·	-9.9	-15.1	2.2
COc1ccc(NC(=O)Nc2nc(C(N)CC(C)C)cs2)cc1 (stereo unspecified)	·	15.3	·	9.9	2.1	11.3
CC(=O)Nc1cccc(C(=O)/C=C/c2ccc(C)cc2)c1	22.6	-18.1	-3.2	-8.3	36.3	96.9*
COc1ccc(-c2cc3nc(C)c(CCC(=O)NCc4ccco4)c(C)n3n2)c(OC)c1	-6.5	2.4	-5.1	-17.1	4.6	-69.9
Cc1[nH]n(-c2ccccc2)c(=O)c1C(C[N+](=O)[O-])c1ccc(Br)cc1 (stereo unspecified)	82.8*	28.5	28.3	-10.8	8.4	102.8*
COc1cccc(C(=O)Nc2nnc(S(=O)(=O)N(C)Cc3ccccc3)s2)c1	-3.2	6.5	-2.6	-0.4	20.3	54.6*
CCOc1ccc(S(=O)(=O)N2CCCCC2)cc1NC(=O)CN1C(=O)NC(CC)(c2ccccc2)C1=O (stereo unspecified)	7.2	14.3	-1.5	-9.6	3.7	26.5
Cc1ccc2c(=O)n3c(nc2c1)C(Cc1ccccc1)NC(=O)c1cc2ccccc2cc1-3 (stereo unspecified)	·	11.9	·	-12.0	0.9	25.2
NC(CCc1ccccc1)c1csc(Nc2nncc3ccccc23)n1 (stereo unspecified)	·	-4.2	·	-7.8	26.2	89.8*
O=C(CCc1c[nH]c2ccccc12)N1CCN(S(=O)(=O)c2ccc([N+](=O)[O-])cc2)CC1	·	-7.6	·	-1.5	-3.6	13.2
CCOC1=C2CN(S(=O)(=O)c3ccc(C)cc3)C(c3cccc(Cl)c3)CC2N(S(=O)(=O)c2ccc(C)cc2)C(c2ccncc2)C1 (stereo unspecified)	·	11.3	·	·	·	·
Cc1cc(N2C(=O)C=CC2=O)c([N+](=O)[O-])cc1C	32.0	50.5*	23.7	-1.1	65.5*	105.4*
SMILES	TRPM1 prom inh	HIF-2a inh	B2AR ag	KKLEB cytotox	CF NFkB inh	Peg3 promoter
COc1cc(/C=N\NC(=O)c2ccc(-c3ccccc3)cc2)cc(Br)c1O	-4.0	-10.6	13.2	-0.6	64.9*	-54.1
O=C(CSc1nnnn1-c1cccc2c1CCCC2)N1CCCCC1	2.5	20.1	23.7	-0.9	7.7	-2.4
C[C@@H]1CN([C@H](C)CO)C(=O)CCCn2nncc2CO[C@H]1CN(C)S(=O)(=O)c1ccc2c(c1)OCCCO2	·	4.8	·	4.8	-1.2	2.0
C[C@@H]1CN([C@@H](C)CO)C(=O)CCCn2nncc2CO[C@H]1CN(C)Cc1cccc(O)c1	·	2.9	·	-1.2	-20.6	2.5
CCOc1ccc(C(=O)C(CN2CCOCC2)c2ccccc2)cc1 (stereo unspecified)	50.3	31.3	-1.1	-47.4	25.7	82.5*
CCOc1ccccc1NC(=O)NCc1ccc2c(c1)OCO2	-3.5	-14.0	-13.6	-6.7	36.2	67.7*
CCCC(O)(c1ccc(Cl)cc1)C(CN1CCOCC1)c1ccc(Cl)cc1 (stereo unspecified)	5.5	6.6	15.6	2.4	12.2	57.7*
CCOC(=O)N1CCc2cc(OC)c(OC)c3c2c1cc1cc(OC)c(OC)cc13	22.2	-28.3	12.1	-6.7	6.5	50.8*
O=C(NCc1ccccc1)C1C(c2ccc3c(c2)OCO3)=Nc2ccccc2N1C(=O)c1cccc2ccccc12 (stereo unspecified)	·	-5.5	·	·	·	·
O=S(=O)(NCCS(=O)(=O)N1CCN(c2ccc(F)cc2)CC1)c1ccccc1	·	6.6	·	-1.0	-6.7	11.1
Nc1cc(=O)[nH]c(SCCSc2cc(Cl)ccc2Cl)n1	49.0	19.3	4.8	0.8	8.3	53.9*
O=C(NC1CCCCC1)c1nc(C2CCNCC2)oc1-c1ccccc1	·	-5.2	·	-0.5	6.5	4.1
Cc1ccc(/C=C2/SC(=S)N(CCCC(=O)Nc3cc([N+](=O)[O-])ccc3O)C2=O)cc1	14.0	65.4*	7.8	-12.1	8.1	10.4
Cc1ccc(NC(=O)NCC2CCN(Cc3cccc(Cl)c3)CC2)cc1Cl	51.5	4.5	30.2	-16.7	17.4	83.1*
COc1ccc(C2Nc3ccc4ccccc4c3-c3c2c(=O)oc2ccccc32)cc1 (stereo unspecified)	6.3	-14.5	23.1	-19.5	17.8	56.5*
COc1ccc(N2CCN(C(=O)CCN3C(=S)NC(C)(C)CC3C)CC2)cc1 (stereo unspecified)	14.8	11.0	2.8	1.5	0.2	21.1
CC(NC(=O)c1ccccc1)c1nc2ccccc2n1Cc1ccc(C#N)cc1 (stereo unspecified)	0.1	13.1	0.0	-1.9	-2.7	13.7
CC(C)Nc1nnc(SCC(=O)Nc2ccc3c(c2)C(=O)c2ccccc2C3=O)s1	-49.2	-305.5	17.8	-5.4	-48.0	87.3*
O=C(/C=C1\NC2(CCCC2)Cc2ccccc21)C(=O)N/N=C/c1ccccc1O	13.4	-2.9	15.6	-36.4	51.3*	18.5
CCOC(=O)c1cnc(SCC(=O)Nc2sc(C)c(C)c2C#N)nc1N	-0.8	9.6	2.5	-50.0*	47.2	45.4
Cc1ccc(-c2nn3c(C)nnc3c3ccccc23)cc1S(=O)(=O)NC(C)c1ccccc1 (stereo unspecified)	3.6	16.8	25.7	-63.3*	-85.9	18.7
Cc1ccc(-c2nnc(SCC(=O)Nc3ccccc3N3CCOCC3)o2)cc1	-20.9	-79.9	0.4	9.2	-3.9	-84.9
CC1=C(C(=O)N(C(C)C)C(C)C)CC(CC(=O)NC(c2ccccc2)c2ccccc2)C(=O)N1CCC1=CCCCC1 (stereo unspecified)	·	-8.9	·	-22.8	13.2	4.3
COC(=O)C1=CN(c2ccc3c(c2)OCO3)C(N)=C(C#N)C1c1cccc(F)c1 (stereo unspecified)	·	-62.8	·	·	·	·

High-throughput results (PubChem BioAssay)
